The values below come from PubChem BioAssay (NCATS).

Records with an inconclusive call do not appear. Active and inactive are the calls of the source. The call rests on the fitted dose curve; in most records, active means well fitted inhibition curve with a large enough effect; inconclusive means small, poorly fitted or top-dose-only effect; inactive means flat fitted curve, though single readings scatter.
On the % scale 0 is the no-effect control and ±100 the full control effect; potency means the concentration at half of the fitted maximal effect.

The assay is described as follows: Primary qHTS for inhibitors of nuclear receptor binding SET domain protein 2 (NSD2) in an isogenic RCH-ACV NSD2 p.E1099K mutant (9B) (AID 1645876). Further: nearly all actives have a fitted effect of over 70% in size. The note with it: RCH-ACV (leukaemia line) NSD2 E1099K (9B) viability, CellTiter-Glo, 72 h; series mostly up to 44.9 µM; activity change, negative = viability loss: at the top concentration.
Consider `O=C(O)c1ccc(OC2OC(CO)C(O)C(O)C2O)cc1` (configuration not stated), for which the “activity change, negative = viability loss” value is -3.6% (inactive).
Turning to `CC1CC(C(O)C(C)(C)O)OC2CC3(C)C4(C)CCC5C(C)(C)C(=O)CCC5(C)C4CCC3(O)C12O` (configuration not stated), the “activity change, negative = viability loss” value is -0.669% [at 17.3 µM] (inactive).
With `O=C1NC(=O)C(c2cn3c4c(cccc24)CCC3)C1c1c[nH]c2ccccc12` (configuration not stated), the Potency was 1030 nM (active).
Same read-out and setting: the value for `CC(=O)OC12COC1CC(O)C1(C)C(=O)C(O)C3=C(C)C(OC(=O)C(O)C(NC(=O)OC(C)(C)C)c4ccccc4)CC(O)(C(OC(=O)c4ccccc4)C21)C3(C)C` (configuration not stated) was 6.5 nM (active).
As for `CC12CCC(OC3OC(CO)C(O)C(OC4OC(CO)C(O)C(O)C4O)C3O)CC1CCC1C2CCC2(C)/C(=C3/COC(=O)C3)CCC12O` (configuration not stated), the “activity change, negative = viability loss” value was -11% [at 17.3 µM] (inactive).
The same measure, in the same setting: next, `CC1(C)CCCC2(C)C(C(=O)O)=CCC12` (configuration not stated): -14.1% (inactive); `CC(=O)OC1C(c2ccccc2)CCC(c2ccccc2)C1OC(C)=O` (configuration not stated): 4.85% (inactive).
As for `COc1cc2c(cc1O)[C@H](c1ccc(O[C@@H]3O[C@H](CO)[C@@H](O)[C@H](O)[C@H]3O)c(OC)c1)[C@@H](CO)[C@](O)(CO)C2`, the “outcome” value was “inactive [at 17.3 µM]”.
Consider `C[C@H]1CC[C@@]2(OC1)O[C@H]1CC3C4CC[C@H]5C[C@@H](O)[C@H](O)C[C@]5(C)C4=CC(=O)[C@]3(C)[C@H]1[C@@H]2C` (some centres not stated), for which the “activity change, negative = viability loss” value is -12.5% [at 17.3 µM] (inactive).
Same read-out and setting: next, `CC(C)c1cc(C(=O)N2CC[C@H](NC(=O)C3CC3)C2)n[nH]1`: -27.5% (inactive).
In the case of `CC1(C)CC(=O)C2=C(C1)NC(=S)NC2c1cccc(O)c1` (configuration not stated), the Potency is 728 nM (active).
For the compound `CC(=O)C=C=C1C(C)(C)CC(O[C@@H]2O[C@H](CO)[C@@H](O)[C@H](O)[C@H]2O)CC1(C)O` (some centres not stated), the “activity change, negative = viability loss” value was -11.9% (inactive).
